The text below walks through data of PubChem BioAssay.

Chain of Neurogenic locus notch homolog protein 3 (Homo sapiens) (Q9UM47 whole entry, looked up): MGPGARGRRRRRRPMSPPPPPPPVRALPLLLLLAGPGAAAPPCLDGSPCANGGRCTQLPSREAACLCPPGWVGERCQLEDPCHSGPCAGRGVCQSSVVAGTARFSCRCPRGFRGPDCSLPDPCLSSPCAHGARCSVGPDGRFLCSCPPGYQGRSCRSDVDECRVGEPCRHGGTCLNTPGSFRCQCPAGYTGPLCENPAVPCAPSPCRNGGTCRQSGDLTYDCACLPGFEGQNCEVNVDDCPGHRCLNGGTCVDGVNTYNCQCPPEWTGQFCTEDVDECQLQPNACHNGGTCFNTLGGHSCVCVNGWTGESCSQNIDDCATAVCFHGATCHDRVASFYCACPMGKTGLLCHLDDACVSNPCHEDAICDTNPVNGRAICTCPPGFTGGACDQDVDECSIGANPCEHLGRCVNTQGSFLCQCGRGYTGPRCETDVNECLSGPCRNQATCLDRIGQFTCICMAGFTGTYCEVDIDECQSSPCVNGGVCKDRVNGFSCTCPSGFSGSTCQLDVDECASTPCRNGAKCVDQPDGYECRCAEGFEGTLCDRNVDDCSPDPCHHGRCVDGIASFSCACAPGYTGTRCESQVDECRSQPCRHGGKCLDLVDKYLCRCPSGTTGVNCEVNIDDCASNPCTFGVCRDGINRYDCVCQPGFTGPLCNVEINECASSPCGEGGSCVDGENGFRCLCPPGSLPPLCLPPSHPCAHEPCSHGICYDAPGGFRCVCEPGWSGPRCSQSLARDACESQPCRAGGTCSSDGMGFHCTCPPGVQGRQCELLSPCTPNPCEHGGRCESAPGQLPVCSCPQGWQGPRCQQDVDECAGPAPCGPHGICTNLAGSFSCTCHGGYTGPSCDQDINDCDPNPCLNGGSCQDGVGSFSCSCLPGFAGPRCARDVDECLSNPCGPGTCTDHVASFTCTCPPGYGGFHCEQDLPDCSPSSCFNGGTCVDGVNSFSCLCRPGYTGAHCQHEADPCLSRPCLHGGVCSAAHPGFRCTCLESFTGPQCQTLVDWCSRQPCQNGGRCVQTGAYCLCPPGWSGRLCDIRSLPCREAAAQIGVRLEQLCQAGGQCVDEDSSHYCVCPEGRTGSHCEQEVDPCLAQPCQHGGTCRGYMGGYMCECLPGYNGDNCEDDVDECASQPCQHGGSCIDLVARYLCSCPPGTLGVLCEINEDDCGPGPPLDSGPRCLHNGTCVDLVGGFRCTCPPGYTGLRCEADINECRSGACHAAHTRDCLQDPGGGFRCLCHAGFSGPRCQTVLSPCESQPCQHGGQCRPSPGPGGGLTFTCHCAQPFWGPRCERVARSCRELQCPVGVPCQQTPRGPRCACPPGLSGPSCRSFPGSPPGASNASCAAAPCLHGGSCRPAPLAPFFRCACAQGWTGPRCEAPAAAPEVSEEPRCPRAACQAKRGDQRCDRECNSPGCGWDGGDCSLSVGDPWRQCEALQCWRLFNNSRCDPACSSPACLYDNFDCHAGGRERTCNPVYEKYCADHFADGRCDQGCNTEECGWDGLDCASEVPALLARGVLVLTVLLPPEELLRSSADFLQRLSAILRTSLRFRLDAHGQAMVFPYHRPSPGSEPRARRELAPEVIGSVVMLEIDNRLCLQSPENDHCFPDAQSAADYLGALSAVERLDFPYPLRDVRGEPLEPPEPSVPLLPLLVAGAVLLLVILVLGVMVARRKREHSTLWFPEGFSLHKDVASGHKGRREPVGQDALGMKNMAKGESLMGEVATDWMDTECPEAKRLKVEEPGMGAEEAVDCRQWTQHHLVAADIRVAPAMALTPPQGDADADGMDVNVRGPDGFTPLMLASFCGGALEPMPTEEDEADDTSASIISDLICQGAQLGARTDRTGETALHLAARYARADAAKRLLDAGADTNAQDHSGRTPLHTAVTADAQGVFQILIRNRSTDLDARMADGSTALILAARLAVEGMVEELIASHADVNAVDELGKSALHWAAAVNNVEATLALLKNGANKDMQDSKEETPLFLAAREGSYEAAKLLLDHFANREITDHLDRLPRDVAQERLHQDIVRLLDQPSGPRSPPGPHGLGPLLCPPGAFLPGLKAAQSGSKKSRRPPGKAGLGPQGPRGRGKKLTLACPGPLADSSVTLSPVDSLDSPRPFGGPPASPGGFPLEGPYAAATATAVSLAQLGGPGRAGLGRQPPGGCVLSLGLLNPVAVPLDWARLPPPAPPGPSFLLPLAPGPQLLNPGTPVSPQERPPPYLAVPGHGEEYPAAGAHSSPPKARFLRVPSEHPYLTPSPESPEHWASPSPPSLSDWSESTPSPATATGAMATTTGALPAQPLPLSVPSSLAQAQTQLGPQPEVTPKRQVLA

The experiment has as its target Neurogenic locus notch homolog protein 3 (Homo sapiens) (UniProt Q9UM47). The experiment is described as follows: NOTCH3 binders on small-molecule microarray, primary screen, biochemical, 635/667 nm fluorescence (AID 1096). The following applies: NOTCH3 binding, 635 nm fluorescence, higher = more signal.
Take `C=CCC(OC(C)=O)[C@@H]1[C@@H](N(Cc2cccc3ccccc23)C(=O)c2ccc(-c3ccccc3)cc2)c2cc(OCCCO)ccc2N1C(=O)Cc1ccc2ccccc2c1` (stereo partly specified): the composite z-score came to 0.397.

Regarding `O=C(NC1CC1)[C@@H]1c2ccccc2C(=O)N(Cc2ccc(OC(F)(F)F)cc2)[C@H]1c1ccc(CO)cc1`, the composite z-score was found to be 0.377.

The compound `O=C(NC1CC1)[C@@H]1c2ccccc2C(=O)N(CC23CC4CC(CC(C4)C2)C3)[C@H]1c1ccc(CO)cc1` had a composite z-score of 1.02.

For `CC(=O)NCCCC[C@@H]1NC(=O)[C@H]2C[C@@H](C(=O)NCCCCCCNC(=O)CS)[C@@H](c3cccc(OCCO)c3)N2C1=O`, the composite z-score was found to be 0.846.

`O=C1O[C@@H](c2ccccc2)[C@@H](c2ccccc2)N2[C@@H](c3ccc(OCCO)cc3)[C@]3(C(=O)Nc4ccc(C#CC5(O)CCCCCC5)cc43)[C@@H](C(=O)O)[C@H]12` displayed a composite z-score of 0.743.

Compound `COC(=O)[C@@]1(Cc2ccccc2)[C@H]2c3cc(C(=O)N(C)C)n(Cc4ccc(C(F)(F)F)nc4)c3C[C@H]2CN1C(=O)c1ccccc1` gave a composite z-score of 1.03.

For the compound `CN1C(=O)C2C(C1=O)C1C=C(c3ccc(CO)cc3)C2C(C2CC2)N1C` (stereo unspecified), the composite z-score was -0.414.

In the case of `O=C1C=C(c2ccccc2)C(=O)C2=C1CC([C@H]1Oc3ccccc3S(=O)(=O)N3CCC[C@@H]13)=CC2`, the composite z-score turned out to be 0.0989.

For `C=C(COC)C(=O)CC[C@@H](OC(C)=O)c1ccccc1OCCO`, the composite z-score was 0.784.

Regarding `COCCOC(=O)N1C(=O)[C@@]2(c3cc(C#CCCO)ccc31)[C@H](c1ccccc1OCCO)N1[C@H](c3ccccc3)[C@H](c3ccccc3)OC(=O)[C@H]1[C@@H]2C(N)=O`, the composite z-score is 1.11.

Regarding `CCCCCCc1nc(Cc2cc(OC)c(OC)c(OC)c2)cc2c1[Si](C(C)C)(C(C)C)O[C@H]2c1ccccc1`, the composite z-score was 0.819.

The compound `COC(=O)[C@]1(CCC(=O)OC(C)(C)C)N=C(c2ccc(OCCCO)cc2)O[C@@H]1c1ccccc1N=[N+]=[N-]` yielded a composite z-score of 0.361.

In the case of `C[C@@H]1ON(c2ccc(I)cc2)[C@H](c2cccc(NC(=O)OCC3c4ccccc4-c4ccccc43)c2)[C@H]1C(=O)N1C(=O)OC[C@H]1Cc1ccccc1`, the composite z-score is 0.893.

In the case of `CC1CC/C=C\[C@H]2OC34C=CCN(C(C)(C)C)C(=O)[C@H]3N(CCCO)C(=O)[C@@H]4C2C(=O)O1` (stereo partly specified), the composite z-score was -0.281.

Compound `COc1ccc([Si](C)(C)[C@H]2[C@H](CC(=O)N3Cc4ccccc4C[C@H]3CO)O[C@@]3(C(=O)N(c4ccccc4)c4ccccc43)[C@@H]2C)cc1` yielded a composite z-score of 1.09.

In turn, `CCCNC(=O)[C@@]1(Sc2ccc(C)cc2)CC(=O)N(Cc2ccccc2Cl)[C@@H]1c1ccc(CO)cc1I` registered a composite z-score of -0.502.

In turn, `N#Cc1ccc(-c2cccc(=O)o2)cc1` registered a composite z-score of 0.718.

`CCCCC(O)C1C=CC2C(=O)N(c3ccccc3)C(=O)C2N1Nc1ccccc1` (stereo unspecified) returned a composite z-score of 0.452.

For `CC(C)=CCCC=C(C)C(O)C1C=CC2C(=O)N(c3ccccc3)C(=O)C2N1Nc1ccc(C#N)cc1` (stereo unspecified), the composite z-score was determined as 1.01.

`COCCOC(=O)N1C(=O)[C@@]2(c3cc(C#CC4(O)CCCCCC4)ccc31)[C@H](c1ccc(O)cc1)N1[C@H](c3ccccc3)[C@H](c3ccccc3)OC(=O)[C@H]1[C@@H]2C(=O)N1CCCCCCC1` registered a composite z-score of 1.06.

For the compound `COCCOC(=O)N1C(=O)[C@@]2(c3cc(C#Cc4ccc(OC)cc4)ccc31)[C@H](c1ccc(OCCO)cc1)N1[C@H](c3ccccc3)[C@H](c3ccccc3)OC(=O)[C@H]1[C@@H]2C(=O)NC[C@H](O)c1ccccc1`, the composite z-score turned out to be 1.1.

For `O=C(N1CCOCC1)[C@@]1(Cc2ccccc2)COC(c2ccc(OCCCO)cc2)=N1`, the composite z-score was 0.116.

Compound `COC(=O)c1cccc([C@H]2OC(=CC(=O)OC(C)C)C[C@@H](c3cccc(C(=O)OC)c3)O2)c1` returned a composite z-score of 0.974.

`CN1C(=O)[C@@H]2[C@@H](CC(COc3ccccc3)=C3[C@@H](CCc4ccccc4)OB(O)C[C@@H]32)C1=O` returned a composite z-score of -0.138.

In turn, `C=C(COC)C(=O)CC[C@@H](OC(=O)c1ccccc1-c1ccccc1C(=O)O)c1ccc(OCCO)cc1` returned a composite z-score of 0.505.

Consider `C=C(CCCC)C(=O)CC[C@H](OC(=O)c1ccccc1-c1ccccc1C(=O)O)c1ccc(OCCO)cc1`, for which the composite z-score is 0.171.

In turn, `C[N+](C)(C)CCCC[C@@H]1NC(=O)[C@H]2C[C@@H](C(=O)NCCCCCNC(=O)CS)[C@@H](c3cccc(OCCO)c3)N2C1=O` returned a composite z-score of -0.36.

`CC(C)NC(=O)[C@@]1(c2ccc([N+](=O)[O-])cc2)CC(=O)N(CC23CC4CC(CC(C4)C2)C3)[C@@H]1c1ccc(CO)cc1` registered a composite z-score of 1.02.

In the case of `CC(=O)OCC1C2CC[C@H]3C(OCc4ccc(F)cc4C(F)(F)F)OC[C@]4(C)[C@H]3C2=C(CN4C(=O)OC(C)(C)C)[C@H](C)C1COC(C)=O` (stereo partly specified), the composite z-score is -0.439.

Turning to `CC(C)(C)OC(=O)CC[C@]1(C(=O)NCC(O)CO)N=C(c2ccc(OCCCO)cc2)O[C@H]1c1ccccc1N=[N+]=[N-]` (stereo partly specified), the composite z-score turned out to be 0.398.

The compound `CCOC(=O)C1=CCC(c2cc3ccccc3[nH]2)N(CCN2CC(C(=O)OCC)=CCC2c2cc3ccccc3[nH]2)C1` (stereo unspecified) came in with a composite z-score of 0.862.

`COCC(=C=CC[C@H](O)c1ccccc1OCCO)C[C@H](O)COCc1ccccc1` displayed a composite z-score of 0.271.

As for `CN(C)CCCCNC(=O)[C@H]1C[C@H]2C(=O)N3CCC[C@H]3C(=O)N2[C@H]1c1cccc(OCCO)c1`, the composite z-score stood at 0.476.

The compound `COCCCNC(=O)[C@@H]1c2ccccc2C(=O)N(Cc2ccc(OC(F)(F)F)cc2)[C@H]1c1ccc(CO)cc1` showed a composite z-score of 0.554.

`COc1ccc(C#Cc2ccc3c(c2)[C@]2(C(=O)N3)[C@H](C(=O)O)[C@H]3C(=O)O[C@H](c4ccccc4)[C@H](c4ccccc4)N3[C@@H]2c2ccccc2OCCO)cc1` displayed a composite z-score of 1.04.

Consider `O=C1O[C@H](Cc2ccccc2)[C@@H]2[C@H]3C=CCCC=C3CN2[C@H]1Cc1ccc(O)cc1`, for which the composite z-score is -0.268.
